Screens deposited in PubChem BioAssay by National Center for Advancing Translational Sciences (NCATS).
An excerpt weighted towards active compounds, which were near 10% of everything screened.
JMJD2A Tudor = blocks the human JMJD2A Tudor domain; O75164; Potency, µM (series often up to 114 µM), for the others: at the top dose activity change, negative = inhibition, most hits filed as inhibitors; 390,000 compounds, 4.4% hits; AlphaScreen JMJD2A-Tudor / H3K4me3 peptide binding; further: potency means the concentration at half of the fitted maximal effect; on the % scale 0 is the no-effect control and ±100 the full control effect; nearly all actives have a fitted effect of over 50% in size
HP1b binding inh = blocks HP1-beta chromodomain binding to methylated histone tails; AlphaScreen HP1-beta / biotin-H3K9me3 peptide binding; Potency, µM (titrated, usually from 114 µM), for inactives: top-dose activity change, negative = inhibition, actives largely listed as inhibitors; 390,000 compounds, 0.56% hits; AID 540317; further: potency means the concentration at half of the fitted maximal effect; nearly all actives have a fitted effect of over 70% in size
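Compound inhibition of the preformed complex between 50 nM HP1-beta and 50 nM biotinylated H3K9me3 peptide was read by AlphaScreen. Buffer was PBS pH 7.4 with 0.01% Tween-20. Incubations ran 30 min at room temperature, with 10 ug/mL donor/acceptor beads.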
BAZ2B block = blocks human BAZ2B; Q9UIF8; AlphaScreen BAZ2B-H3K14Ac peptide displacement; Potency, µM (top dose mostly 114 µM), inactives show at the highest dose activity change, negative = inhibition, most hits filed as inhibitors; 360,000 compounds, 4.4% hits; AID 504333; further: potency means the concentration at half of the fitted maximal effect; on the % scale 0 is the no-effect control and ±100 the full control effect; nearly all actives have a fitted effect of over 60% in size
Target sequence (Q9UIF8 whole entry, looked up): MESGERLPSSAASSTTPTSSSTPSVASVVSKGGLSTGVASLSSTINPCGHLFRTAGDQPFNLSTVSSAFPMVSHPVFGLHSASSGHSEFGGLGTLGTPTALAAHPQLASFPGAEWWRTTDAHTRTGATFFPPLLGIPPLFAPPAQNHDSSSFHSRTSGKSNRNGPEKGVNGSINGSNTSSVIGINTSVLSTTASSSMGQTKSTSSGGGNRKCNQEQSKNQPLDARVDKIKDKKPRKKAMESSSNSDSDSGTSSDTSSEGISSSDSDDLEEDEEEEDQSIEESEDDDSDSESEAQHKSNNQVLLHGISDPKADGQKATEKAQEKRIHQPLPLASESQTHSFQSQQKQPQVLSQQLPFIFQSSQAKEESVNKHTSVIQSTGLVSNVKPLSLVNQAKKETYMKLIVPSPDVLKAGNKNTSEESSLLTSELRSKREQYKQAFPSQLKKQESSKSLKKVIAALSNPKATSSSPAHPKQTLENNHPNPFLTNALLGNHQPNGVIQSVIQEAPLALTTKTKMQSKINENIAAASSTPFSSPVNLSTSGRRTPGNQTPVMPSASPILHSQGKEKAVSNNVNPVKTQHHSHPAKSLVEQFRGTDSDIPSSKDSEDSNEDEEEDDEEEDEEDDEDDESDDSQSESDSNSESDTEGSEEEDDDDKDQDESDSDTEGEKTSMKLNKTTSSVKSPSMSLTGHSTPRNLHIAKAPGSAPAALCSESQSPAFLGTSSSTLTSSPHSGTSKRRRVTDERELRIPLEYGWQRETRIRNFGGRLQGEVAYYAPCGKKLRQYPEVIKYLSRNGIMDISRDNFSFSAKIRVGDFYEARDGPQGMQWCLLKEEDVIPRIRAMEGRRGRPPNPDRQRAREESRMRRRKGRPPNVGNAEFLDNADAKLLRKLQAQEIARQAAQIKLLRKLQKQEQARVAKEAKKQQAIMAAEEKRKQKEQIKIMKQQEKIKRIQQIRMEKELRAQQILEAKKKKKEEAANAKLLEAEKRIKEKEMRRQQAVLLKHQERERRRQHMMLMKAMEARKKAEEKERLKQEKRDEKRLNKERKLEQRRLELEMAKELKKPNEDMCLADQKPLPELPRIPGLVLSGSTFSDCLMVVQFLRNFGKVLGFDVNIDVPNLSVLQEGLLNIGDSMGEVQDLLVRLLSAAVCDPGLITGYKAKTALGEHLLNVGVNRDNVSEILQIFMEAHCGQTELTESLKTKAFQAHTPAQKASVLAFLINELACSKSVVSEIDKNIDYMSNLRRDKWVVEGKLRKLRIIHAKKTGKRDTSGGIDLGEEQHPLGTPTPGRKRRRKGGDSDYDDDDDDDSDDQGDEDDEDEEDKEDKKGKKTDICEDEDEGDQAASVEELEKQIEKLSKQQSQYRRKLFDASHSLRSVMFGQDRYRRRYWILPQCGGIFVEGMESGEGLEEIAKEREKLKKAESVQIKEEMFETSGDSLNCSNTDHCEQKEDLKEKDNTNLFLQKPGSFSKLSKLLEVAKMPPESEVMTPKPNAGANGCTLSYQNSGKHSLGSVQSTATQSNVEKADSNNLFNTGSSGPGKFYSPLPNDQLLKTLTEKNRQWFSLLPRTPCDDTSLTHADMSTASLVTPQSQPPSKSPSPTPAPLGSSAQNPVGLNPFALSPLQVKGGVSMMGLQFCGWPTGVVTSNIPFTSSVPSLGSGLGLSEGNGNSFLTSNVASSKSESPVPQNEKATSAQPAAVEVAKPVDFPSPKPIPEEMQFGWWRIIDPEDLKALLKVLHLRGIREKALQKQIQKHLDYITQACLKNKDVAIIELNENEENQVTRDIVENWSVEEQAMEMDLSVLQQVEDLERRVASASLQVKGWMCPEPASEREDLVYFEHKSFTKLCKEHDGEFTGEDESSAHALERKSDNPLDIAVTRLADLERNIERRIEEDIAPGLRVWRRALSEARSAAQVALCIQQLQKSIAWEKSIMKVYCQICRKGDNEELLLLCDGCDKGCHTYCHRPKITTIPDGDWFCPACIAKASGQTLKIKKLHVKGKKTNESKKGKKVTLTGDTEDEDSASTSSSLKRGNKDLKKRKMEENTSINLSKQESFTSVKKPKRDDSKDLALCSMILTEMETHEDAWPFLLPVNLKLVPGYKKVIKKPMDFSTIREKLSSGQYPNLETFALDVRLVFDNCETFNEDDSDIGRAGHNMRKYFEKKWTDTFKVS
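AlphaScreen displacement of biotin-H3(5-23)K14Ac peptide (50 nM final) from BAZ2B (50 nM final) in PBS pH 7.4, 0.01% Tween-20; complex preformed 30 min RT, then compounds (top 110 uM) 30 min RT, beads 20 min dark.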
Six1-Eya2 blk = blocks human Six1 binding to Eya2; Q15475+O00167; AlphaScreen GST-Six1/His-Eya2 binding, biochemical; hits give low values; activity change, % (test concentration not listed); 360,000 compounds, 0.56% hits; AID 651725; in the data active means activity change below about -65%; inconclusive means mostly about -30% to -63%; further: on the % scale 0 is the no-effect control and ±100 the full control effect
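AlphaScreen with GST-Six1 and His-Eya2 (5X mix: 250 nM and 500 nM), glutathione donor and nickel acceptor beads; buffer 50 mM Tris pH 8.0, 300 mM NaCl, 1 mM TCEP; 1 h at 37 C in the dark.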
G9a inh = G9a (human) methyltransferase inhibition; Q96KQ7; G9a H3K9 monomethylation, AlphaScreen, 2 h; Potency, µM (titrated, usually from 102 µM), for inactives: top-dose activity, negative = inhibition, actives largely listed as inhibitors; 350,000 compounds, 8.8% hits; AID 504332; further: potency means the concentration at half of the fitted maximal effect; on the % scale 0 is the no-effect control and ±100 the full control effect; nearly all actives have a fitted effect of over 75% in size
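AlphaScreen read-out: biotin-H3K9 peptide (500 nM) methylation by 20 nM enzyme with 20 uM SAM, 2 h at room temperature after 15 min compound preincubation; anti-monomethyl H3K9 antibody plus donor/acceptor beads, 10 min dark.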
CtBP-E1A inh = blocks the CtBP interaction with E1A; activity change, % (concentration not given with the values); 340,000 compounds, 0.49% hits; AID 651724; AlphaScreen GST-E1A/His-CtBP binding, 1536-well; hits give low values; in the data active means activity change below about -65%; inconclusive means mostly about -30% to -63%; further: on the % scale 0 is the no-effect control and ±100 the full control effect
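Steps: dispense buffer (Tris pH 8.0, NaCl 300 mM, TCEP 1 mM, BSA, Tween 20); add 5X protein mix (GST-E1A, His-CtBP, 125 nM each); pin 23 nL compound; 2 h at 37 °C, dark; add 5X beads (50 ug/mL); 1 h; read.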
The depositor's hits bear a star; ? = inconclusive; . = not tested or not shown; [ ] = dose if it differs, or a comment. Unless noted, the call rests on the fitted dose curve; in most records, active means well fitted inhibition curve with a large enough effect; inconclusive means small, poorly fitted or top-dose-only effect; inactive means no such curve, though single readings can be large or run the other way.

SMILES	JMJD2A Tudor	HP1b binding inh	BAZ2B block	Six1-Eya2 blk	G9a inh	CtBP-E1A inh
CCOc1ccccc1NC(=O)CSc1nc2cc(OC)c(OC)cc2c2nc(CCn3c(C)nc4ccccc43)nn12	-21%	9%	.	.	3%[59 µM]	.
Cc1ccc(C)c(N(C(=O)c2snc(C(N)=O)c2N)C(C(=O)NCC2CCCO2)c2cccs2)c1 (stereo not given)	11µM*	19%	-13%	-8	12%	4
CCOc1ccccc1CNCCN1CCOCC1	-5%	36%	?	2	?	5
O=C(NCc1ccc(Cl)cc1)C1CCN(S(=O)(=O)Cc2ccccc2)CC1	-2%	34%	7%	.	-8%[59 µM]	.
CCCCCc1cc(=O)oc2c(C(CCN3CCCC3)c3ccc(N(C)C)cc3)c(OC)cc(OC)c12 (stereo not given)	11µM*	?	8.9µM*	?	?	?
CCOc1ccc(NC(=O)CSc2nnc(-c3ccccc3)n2N)cc1	-24%	43%	49%	2	-2%[59 µM]	4
Cc1cc2ccccc2n1CCNC(=O)c1ccc(Br)o1	?	?	?	-25	35µM*	-21
Cc1ccccc1-c1noc(-c2ccccc2OCC(=O)Nc2ccccc2[N+](=O)[O-])n1	20µM*	-11%	?	.	14µM*	.
COC(=O)C(Cc1cncn1COCc1ccccc1)NC(=O)OC(C)(C)C (stereo not given)	?	13%	79µM*	-1	28µM*	-15
CCN(CC)S(=O)(=O)c1ccc2oc(Nc3ccccc3)nc2c1	?	-23%	-24%	-14	32µM*	-13
CCNc1ncc2ncc(=O)n(Cc3cccs3)c2n1	.	.	.	.	5%[0.501 µM]	.
CN(C)S(=O)(=O)c1cccc(NC(=O)CCCC2CCCCC2)c1	7%	77%	.	0	.	8
Cc1nc(-c2ccc(S(=O)(=O)N3CCN(c4cccc(Cl)c4)CC3)cc2)co1	-26%	-1%[57 µM]	-6%	.	-33%[59 µM]	.
CC(=O)Nc1cccc(Nc2nc(-c3ccccc3)nc3ccccc23)c1	0%	34%	1%	3	8%	2
Cc1ccccc1CNC(=O)C(=O)NCC(c1ccc2c(c1)OCO2)N1CCOCC1 (stereo not given)	-15%	15%[57 µM]	-1%	.	-2%[59 µM]	.
CC1=C(C(=O)Nc2ccccc2)C(c2ccc[nH]2)n2ncnc2N1 (stereo not given)	22µM*	-28%[57 µM]	8.9µM*	.	?	.
CC(=O)Nc1ccc(SCC(c2ccccc2)N2CCN(C)CCC2=O)cc1 (stereo not given)	-11%	15%	.	.	.	.
c1ccc(Cn2ncc3c(NCc4ccco4)ncnc32)cc1	?	21%	79µM*	-3	45µM*	8
O=C(CN1CCN(CCN2C(=O)c3cccc4cccc(c34)C2=O)CC1)c1ccc(F)cc1	-26%	31%	-6%	-8	1.6µM*	-8
Fc1ccccc1/C=N/n1c(COc2ccccc2)n[nH]c1=S	32µM*	?	?	-7	2.2µM*	0
COc1ccccc1-n1c(SC)nc2c(sc(=S)n2-c2ccccc2)c1=O	1%	25%	1%	-4	29%	1
O=C(Nc1nc(-c2ccccn2)cs1)c1ccc([N+](=O)[O-])o1	22µM*	?	20µM*	-73*	6.3µM*	-92*
c1ccc(Nc2nc(NCC3CCCO3)c3ccccc3n2)cc1 (stereo not given)	-25%	33%	-39%	6	-38%	-1
Cc1ccc(NC(=O)Cn2c(=O)n(Cc3nc(C)no3)c(=O)c3cc4c(cc32)OCO4)c(C)c1	2%	40%	-16%	.	5%[59 µM]	.
Cc1ccc(NC(=O)N2CCC(CN3CCCC3)CC2)c(C)c1	-9%	18%	-1%	.	-34%[59 µM]	.
SMILES	JMJD2A Tudor	HP1b binding inh	BAZ2B block	Six1-Eya2 blk	G9a inh	CtBP-E1A inh
Brc1ccccc1C1=Nn2c(nnc2-c2ccccc2)SC1	-24%	-26%	-5%	-9	32µM*	-5
CC(=O)c1cccc(NC(=S)N2CCN(S(=O)(=O)c3ccccc3)CC2)c1	-15%	?	-20%	-22	45µM*	9
COc1ccccc1N1CCN(CCN2C(=O)CC(=C3c4ccccc4-c4ccccc43)C2=O)CC1	32µM*	-15%	.	-18	.	-10
O=C(Nc1ccc2nc(-c3ccco3)c(-c3ccco3)nc2c1)NC1CC1	20µM*	35µM*	11µM*	-68*	?	?
CCc1cccc(OCCOCCN2CCCC2)c1	10µM*	?	79µM*	3	10µM*	3
CC(C)N(C(=O)Nc1ccc2nsnc2c1)C(C)C	79µM*	-14%	-1%	0	.	?
COc1ccccc1NC(=S)NCc1cccnc1	3%	39%	8%	6	11%[59 µM]	3
O=C(/C=C/C=C/c1ccccc1)c1ccco1	-23%	-18%	?	-4	50µM*	.
Cc1ccc(O)c(N=Nc2ccc(S(=O)(=O)N3CCOCC3)cc2)c1	14µM*	?	8.9µM*	?	-31%[12.7 µM]	?
N#CC(=C=[N-])C1=C(C#N)C(c2ccccc2F)C([n+]2ccccc2)C(O)(C2CC2)N1 (stereo not given)	-34%	5%	?	-1	?	-5
N#Cc1ccc(NC(=O)COCc2cc(-c3ccc(F)cc3)on2)cc1	7%	19%	-7%	.	-21%[59 µM]	.
COc1cc(=O)n2c(-c3ccccc3)csc2n1	-4%[11.4 µM]	62%	-7%	-1	-15%[59 µM]	-3
CCOc1ccc(OCC)c(NS(=O)(=O)c2c(C(=O)N3CCCCCC3)c(C)n(C)c2C)c1	-30%	12%	?	.	10%[59 µM]	.
CC(C)CC(=O)N1CCN(Cc2cccc(F)c2)CC1	4.5µM*	?	56µM*	6	-46%[12.7 µM]	1
CCOc1ccc(OCCCCNC(C)(C)C)cc1	35µM*	-5%	50µM*	5	22µM*	.
c1nc(NCc2ccc3c(c2)OCO3)c2cc(-c3ccoc3)ccc2n1	-23%	12%	50µM*	.	0%[12.7 µM]	.
Cc1ccc(NC(=O)Cn2c(=O)n(Cc3nc(-c4ccccc4)no3)c(=O)c3cc4c(cc32)OCO4)cc1C	9%	57%	-16%	.	-6%[59 µM]	.
COc1cccc(CNc2nc3cc(-c4ccccc4)sc3c(=O)n2C)c1OC	.	.	.	0	.	-17
Cc1cccc(NC(=O)C(Cc2ccccc2)N2Cc3ccccc3C2=O)c1C (stereo not given)	-15%	37%	-11%	.	-24%[59 µM]	.
COc1cc(/C=C2\C(=O)ON=C2c2ccccc2)cc(OC)c1OC	-22%	21%	?	-2	?	2
O=C(CNCc1ccc(Cl)cc1)NCc1ccco1	79µM*	?	50µM*	7	5.6µM*	2
Cc1ccsc1/C=C1\SC(=S)N(CC2CCCO2)C1=O (stereo not given)	10µM*	45µM*	10µM*	1	5µM*	-11
